Measurements as given in the supplement of paper PMC10849652.
About 8,800 targets were measured; listed, in parts, are those with a hit and a random draw of the rest. About 0.5% of all pairs of compound and target were hits. Unmarked numbers belong to inactive results.

Legend:
Experiment in all cases: log2 fold change, soluble protein after heating vs DMSO (PISA); higher = thermal stabilisation; K562 lysate, 10 uM; active = over 0.2 and 3.5 SD of the protein, either way, in both replicates (recomputed)
lapatinib = compound: CS(=O)(=O)CCNCc1ccc(-c2ccc3ncnc(Nc4ccc(OCc5cccc(F)c5)c(Cl)c4)c3c2)o1 [lapatinib]
Summary of the method: (§1)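 A 30 min treatment with 10 μM compound was applied to crude K562 extract at 1 mg/mL protein in PBS pH 7.4 with 1 mM MgCl2. Heating for 3 min spanned 48°C-58°C, after which aliquots were pooled, adjusted to 0.5% NP-40 at 4°C and spun at 21,000xg for 90 min. TMTpro 16plex LC-MS/MS of the supernatant, with channel sums equalised, gave values recorded as log-two fold change in thermal stability against solvent controls, from duplicates.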

pictilisib = compound: CS(=O)(=O)N1CCN(Cc2cc3nc(-c4cccc5[nH]ncc45)nc(N4CCOCC4)c3s2)CC1 [pictilisib]
Summary of the method: as §1

crizotinib = compound: C[C@@H](Oc1cc(-c2cnn(C3CCNCC3)c2)cnc1N)c1c(Cl)ccc(F)c1Cl [crizotinib]
Summary of the method: as §1

[1] = compound: C[C@H](C1=CC=C(C=C1)C(=O)NC2=C3C=CNC3=NC=C2)N
Summary of the method: as §1

duvelisib = compound: C[C@H](Nc1ncnc2nc[nH]c12)c1cc2cccc(Cl)c2c(=O)n1-c1ccccc1 [duvelisib]
Summary of the method: as §1

gandotinib = compound: Cc1cc(Nc2cc(CN3CCOCC3)c3nc(C)c(Cc4ccc(Cl)cc4F)n3n2)n[nH]1 [gandotinib]
Summary of the method: as §1

tozasertib = compound: Cc1cc(Nc2cc(N3CCN(C)CC3)nc(Sc3ccc(NC(=O)C4CC4)cc3)n2)n[nH]1 [tozasertib]
Summary of the method: as §1

doramapimod = compound: Cc1ccc(-n2nc(C(C)(C)C)cc2NC(=O)Nc2ccc(OCCN3CCOCC3)c3ccccc23)cc1 [doramapimod]
Summary of the method: as §1

bafetinib = compound: Cc1ccc(NC(=O)c2ccc(CN3CC[C@H](N(C)C)C3)c(C(F)(F)F)c2)cc1Nc1nccc(-c2cncnc2)n1 [bafetinib]
Summary of the method: as §1

[2] = compound: Cc1cccc(CC(=O)N2CCc3c2ccc(-c2cn(C)c4ncnc(N)c24)c3F)n1
Summary of the method: as §1

nilotinib = compound: Cc1cn(-c2cc(NC(=O)c3ccc(C)c(Nc4nccc(-c5cccnc5)n4)c3)cc(C(F)(F)F)c2)cn1 [nilotinib]
Summary of the method: as §1

[3] = compound: Cc1nc(Nc2n[nH]c3c2CN(C(=O)N[C@H](CN(C)C)c2ccccc2)C3(C)C)c2sccc2n1
Summary of the method: as §1

dasatinib = compound: Cc1nc(Nc2ncc(C(=O)Nc3c(C)cccc3Cl)s2)cc(N2CCN(CCO)CC2)n1 [dasatinib]
Summary of the method: as §1

[4] = compound: Cc1ncc(-c2ccnc(Nc3ccc(S(C)(=O)=O)cc3)n2)n1C(C)C
Summary of the method: as §1

[5] = compound: Cn1cc(-c2ccc3c(c2)CCN3C(=O)Cc2cccc(C(F)(F)F)c2)c2c(N)ncnc21
Summary of the method: as §1

quisinostat = compound: Cn1cc(CNCC2CCN(c3ncc(C(=O)NO)cn3)CC2)c2ccccc21 [quisinostat]
Summary of the method: as §1

tipifarnib = compound: Cn1cncc1[C@@](N)(c1ccc(Cl)cc1)c1ccc2c(c1)c(-c1cccc(Cl)c1)cc(=O)n2C [tipifarnib]
Summary of the method: as §1

[6] = compound: NC(=O)Nc1cc(-c2cccc(F)c2)sc1C(=O)N[C@H]1CCCNC1
Summary of the method: as §1

[7] = compound: NC(=O)c1cnc(N[C@@H]2CCCC[C@@H]2N)nc1Nc1cccc(-n2nccn2)c1
Summary of the method: as §1

[8] = compound: NC1(c2ccc(-c3nc4ccn5c(=O)[nH]nc5c4cc3-c3ccccc3)cc2)CCC1
Summary of the method: as §1

Chain of UniProt O60337 (O60337 whole entry, looked up): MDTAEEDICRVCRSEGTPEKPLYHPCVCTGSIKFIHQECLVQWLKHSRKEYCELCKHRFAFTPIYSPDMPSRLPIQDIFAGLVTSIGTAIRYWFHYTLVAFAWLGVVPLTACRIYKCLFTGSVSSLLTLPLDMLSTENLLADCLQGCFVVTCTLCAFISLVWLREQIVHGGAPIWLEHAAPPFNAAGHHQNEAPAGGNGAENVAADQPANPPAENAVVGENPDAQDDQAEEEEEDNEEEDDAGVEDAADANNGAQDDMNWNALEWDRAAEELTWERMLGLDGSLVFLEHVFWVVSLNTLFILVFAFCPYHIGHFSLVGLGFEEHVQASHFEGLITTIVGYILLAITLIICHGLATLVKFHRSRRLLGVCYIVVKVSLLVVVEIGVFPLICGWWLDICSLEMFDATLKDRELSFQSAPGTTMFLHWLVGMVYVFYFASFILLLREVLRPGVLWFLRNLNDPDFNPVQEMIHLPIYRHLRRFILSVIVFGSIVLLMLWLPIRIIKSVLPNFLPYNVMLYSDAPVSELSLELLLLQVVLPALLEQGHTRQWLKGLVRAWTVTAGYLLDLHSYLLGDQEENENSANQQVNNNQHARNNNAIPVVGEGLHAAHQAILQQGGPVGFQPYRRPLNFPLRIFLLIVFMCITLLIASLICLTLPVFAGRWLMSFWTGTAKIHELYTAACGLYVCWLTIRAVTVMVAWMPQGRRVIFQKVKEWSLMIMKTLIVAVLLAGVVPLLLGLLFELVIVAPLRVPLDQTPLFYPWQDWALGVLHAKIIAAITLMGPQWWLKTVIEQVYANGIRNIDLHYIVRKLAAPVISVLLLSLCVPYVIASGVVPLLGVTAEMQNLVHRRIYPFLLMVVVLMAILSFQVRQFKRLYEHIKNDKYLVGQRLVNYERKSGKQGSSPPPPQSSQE
Chain of UniProt Q15334 (Q15334 whole entry, looked up): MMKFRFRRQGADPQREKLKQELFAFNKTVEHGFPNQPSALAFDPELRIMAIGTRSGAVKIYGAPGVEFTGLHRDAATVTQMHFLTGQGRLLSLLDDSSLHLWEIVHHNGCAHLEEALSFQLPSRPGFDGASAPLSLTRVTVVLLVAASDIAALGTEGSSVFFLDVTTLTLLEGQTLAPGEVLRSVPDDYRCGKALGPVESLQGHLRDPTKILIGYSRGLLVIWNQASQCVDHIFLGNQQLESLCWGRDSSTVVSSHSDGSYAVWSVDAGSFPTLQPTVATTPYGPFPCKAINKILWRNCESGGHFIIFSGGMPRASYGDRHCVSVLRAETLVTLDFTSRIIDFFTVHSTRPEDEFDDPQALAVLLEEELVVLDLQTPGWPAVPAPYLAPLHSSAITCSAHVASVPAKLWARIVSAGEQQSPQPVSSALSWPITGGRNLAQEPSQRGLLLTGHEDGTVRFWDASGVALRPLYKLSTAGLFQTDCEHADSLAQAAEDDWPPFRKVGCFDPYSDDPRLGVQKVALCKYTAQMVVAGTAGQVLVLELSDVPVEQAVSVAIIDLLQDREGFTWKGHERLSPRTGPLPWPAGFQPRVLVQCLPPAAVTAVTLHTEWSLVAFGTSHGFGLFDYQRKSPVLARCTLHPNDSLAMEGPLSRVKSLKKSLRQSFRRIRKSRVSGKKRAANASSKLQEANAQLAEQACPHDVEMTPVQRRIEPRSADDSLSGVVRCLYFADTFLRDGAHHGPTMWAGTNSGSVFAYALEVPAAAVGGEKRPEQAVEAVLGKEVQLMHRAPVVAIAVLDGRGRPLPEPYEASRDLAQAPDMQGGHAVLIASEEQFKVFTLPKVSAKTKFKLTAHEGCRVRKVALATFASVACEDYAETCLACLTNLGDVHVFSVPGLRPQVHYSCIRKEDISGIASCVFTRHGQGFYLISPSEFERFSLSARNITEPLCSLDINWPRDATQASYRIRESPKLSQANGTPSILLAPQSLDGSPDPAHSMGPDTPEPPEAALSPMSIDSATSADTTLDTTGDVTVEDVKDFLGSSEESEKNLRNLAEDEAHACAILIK
Chain of UniProt Q99661 (Q99661 whole entry, looked up): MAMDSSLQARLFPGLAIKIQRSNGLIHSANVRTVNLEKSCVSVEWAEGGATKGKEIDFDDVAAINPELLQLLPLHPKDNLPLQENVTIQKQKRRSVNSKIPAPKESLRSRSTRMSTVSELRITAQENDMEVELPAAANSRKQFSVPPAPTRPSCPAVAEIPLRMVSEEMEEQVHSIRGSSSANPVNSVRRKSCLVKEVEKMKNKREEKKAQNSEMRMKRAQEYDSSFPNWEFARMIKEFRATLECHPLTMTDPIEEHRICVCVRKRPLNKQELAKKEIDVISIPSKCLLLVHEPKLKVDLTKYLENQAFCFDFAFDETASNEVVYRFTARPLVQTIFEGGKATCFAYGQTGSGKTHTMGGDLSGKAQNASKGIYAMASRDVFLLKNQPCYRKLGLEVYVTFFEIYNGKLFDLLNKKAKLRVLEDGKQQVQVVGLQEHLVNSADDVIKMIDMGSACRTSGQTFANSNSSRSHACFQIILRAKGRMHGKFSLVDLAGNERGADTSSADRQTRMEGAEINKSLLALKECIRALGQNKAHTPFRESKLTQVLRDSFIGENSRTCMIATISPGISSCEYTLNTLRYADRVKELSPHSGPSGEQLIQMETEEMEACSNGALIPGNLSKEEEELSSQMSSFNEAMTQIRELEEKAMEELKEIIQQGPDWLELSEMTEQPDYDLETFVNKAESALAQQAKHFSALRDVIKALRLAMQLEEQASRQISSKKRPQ
Chain of UniProt Q9NZL9 (Q9NZL9 whole entry, looked up): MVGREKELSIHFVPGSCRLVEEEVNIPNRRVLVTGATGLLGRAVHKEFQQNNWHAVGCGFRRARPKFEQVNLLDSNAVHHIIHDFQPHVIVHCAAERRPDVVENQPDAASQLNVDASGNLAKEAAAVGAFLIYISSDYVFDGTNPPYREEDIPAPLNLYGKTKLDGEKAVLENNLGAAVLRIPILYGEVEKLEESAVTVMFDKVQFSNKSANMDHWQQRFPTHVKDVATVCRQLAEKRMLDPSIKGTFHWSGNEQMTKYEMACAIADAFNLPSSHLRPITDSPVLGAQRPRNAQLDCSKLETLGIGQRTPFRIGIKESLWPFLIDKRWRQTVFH
Chain of UniProt P48449 (P48449 whole entry, looked up): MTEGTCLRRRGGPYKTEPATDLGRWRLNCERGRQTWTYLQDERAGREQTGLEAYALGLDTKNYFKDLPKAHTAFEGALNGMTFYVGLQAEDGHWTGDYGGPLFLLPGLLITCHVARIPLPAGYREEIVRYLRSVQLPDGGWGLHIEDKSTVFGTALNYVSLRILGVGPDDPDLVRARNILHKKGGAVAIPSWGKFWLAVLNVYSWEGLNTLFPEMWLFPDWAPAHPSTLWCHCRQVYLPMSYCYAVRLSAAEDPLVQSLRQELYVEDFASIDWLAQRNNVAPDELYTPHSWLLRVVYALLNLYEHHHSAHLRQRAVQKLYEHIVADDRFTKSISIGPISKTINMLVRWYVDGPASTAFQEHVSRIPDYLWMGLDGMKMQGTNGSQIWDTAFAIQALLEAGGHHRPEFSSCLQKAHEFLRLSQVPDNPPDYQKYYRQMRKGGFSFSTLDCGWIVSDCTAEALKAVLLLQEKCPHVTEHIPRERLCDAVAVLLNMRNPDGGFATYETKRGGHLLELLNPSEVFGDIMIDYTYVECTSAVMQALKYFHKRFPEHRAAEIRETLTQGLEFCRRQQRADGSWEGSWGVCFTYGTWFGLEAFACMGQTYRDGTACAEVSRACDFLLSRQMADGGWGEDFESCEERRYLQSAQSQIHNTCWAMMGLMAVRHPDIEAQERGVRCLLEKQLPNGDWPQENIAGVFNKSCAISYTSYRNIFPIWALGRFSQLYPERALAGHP
Chain of UniProt Q8NHP6 (Q8NHP6 whole entry, looked up): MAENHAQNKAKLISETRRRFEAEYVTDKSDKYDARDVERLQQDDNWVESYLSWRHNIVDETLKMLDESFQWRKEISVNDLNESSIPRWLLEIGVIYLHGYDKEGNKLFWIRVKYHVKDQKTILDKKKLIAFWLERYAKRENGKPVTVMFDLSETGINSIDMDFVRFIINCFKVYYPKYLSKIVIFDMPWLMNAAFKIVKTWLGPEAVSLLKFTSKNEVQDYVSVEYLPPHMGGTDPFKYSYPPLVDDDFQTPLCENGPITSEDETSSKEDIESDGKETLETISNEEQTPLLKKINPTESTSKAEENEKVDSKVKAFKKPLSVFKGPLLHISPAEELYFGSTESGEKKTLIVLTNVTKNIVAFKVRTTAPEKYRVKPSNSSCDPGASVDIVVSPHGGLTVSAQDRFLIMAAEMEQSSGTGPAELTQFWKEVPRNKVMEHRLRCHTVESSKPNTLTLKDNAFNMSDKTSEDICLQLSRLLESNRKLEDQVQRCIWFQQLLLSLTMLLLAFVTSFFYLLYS
Chain of UniProt Q92615 (Q92615 whole entry, looked up): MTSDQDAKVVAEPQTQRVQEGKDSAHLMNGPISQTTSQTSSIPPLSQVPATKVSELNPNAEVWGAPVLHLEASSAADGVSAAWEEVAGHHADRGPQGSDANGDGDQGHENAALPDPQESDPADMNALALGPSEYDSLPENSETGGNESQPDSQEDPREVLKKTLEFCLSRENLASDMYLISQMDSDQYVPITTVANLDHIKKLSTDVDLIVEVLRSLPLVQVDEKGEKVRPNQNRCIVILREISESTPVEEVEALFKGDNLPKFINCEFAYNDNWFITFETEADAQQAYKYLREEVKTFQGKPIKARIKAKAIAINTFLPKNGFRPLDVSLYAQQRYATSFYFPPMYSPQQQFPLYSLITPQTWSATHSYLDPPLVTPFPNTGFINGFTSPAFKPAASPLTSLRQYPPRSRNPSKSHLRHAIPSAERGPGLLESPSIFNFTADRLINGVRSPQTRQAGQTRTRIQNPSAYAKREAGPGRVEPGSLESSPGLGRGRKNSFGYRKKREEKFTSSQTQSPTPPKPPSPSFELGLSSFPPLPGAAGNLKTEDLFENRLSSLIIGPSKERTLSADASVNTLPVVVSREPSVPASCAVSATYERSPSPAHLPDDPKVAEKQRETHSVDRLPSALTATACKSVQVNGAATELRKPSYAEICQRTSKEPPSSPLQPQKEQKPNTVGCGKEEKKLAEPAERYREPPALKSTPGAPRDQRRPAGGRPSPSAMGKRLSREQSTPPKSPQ

Target	log2 fold change (lapatinib)	log2 fold change (pictilisib)	log2 fold change (crizotinib)	log2 fold change [1]	log2 fold change (duvelisib)	log2 fold change (gandotinib)	log2 fold change (tozasertib)	log2 fold change (doramapimod)	log2 fold change (bafetinib)	log2 fold change [2]	log2 fold change (nilotinib)	log2 fold change [3]	log2 fold change (dasatinib)	log2 fold change [4]	log2 fold change [5]	log2 fold change (quisinostat)	log2 fold change (tipifarnib)	log2 fold change [6]	log2 fold change [7]	log2 fold change [8]
MED8 isoform 2 (UniProt Q96G25)	0.005	-0.051	0.014	0.269 (active)	0.023	-0.026	0.047	0.069	-0.031	-0.044	0.084	-0.033	-0.017	-0.007	0.044	-0.043	0.081	-0.005	0.016	0.024
MICB, A0A140T979	-0.169	-0.074	-0.067	-0.042	0.052	0.011	-0.177	-0.003	-0.001	0.027	-0.044	0.042	0.024	0.033	-0.055	-0.06	-0.025	-0.004	0.491	0.21
LLGL1 (UniProt Q15334)	-0.005	-0.058	-0.025	0.263 (active)	0.096	-0.011	0.054	0.006	-0.104	-0.019	0	0.149	-0.011	0.052	0.016	-0.046	-0.077	0.159	0.053	0.075
MIPEP (UniProt Q99797)	-0.013	-0.031	0.041	-0.004	-0.022	-0.049	0.072	-0.059	0.016	0.04	0.002	0.024	0.005	-0.008	0.031	0.45 (active)	0.033	-0.016	0.01	0.054
MARCHF6 (UniProt O60337)	-0.039	0.09	-0.118	-0.073	0.103	-0.028	0.004	0.003	-0.105	-0.005	0.164	-0.024	-0.136	0.04	-0.169	-0.085	-0.179	-0.025	-0.023	-0.008
MAT2B (UniProt Q9NZL9)	0.008	-0.028	0.007	0.063	-0.031	-0.02	0.019	-0.023	-0.007	0.005	0.002	-0.014	-0.023	-0.024	-0.007	0.021	0.02	-0.005	0.04	0.009
MOSPD2 (UniProt Q8NHP6)	0.01	-0.036	-0.041	-0.076	-0.02	0.003	0.021	0.022	-0.009	0.1	0.054	-0.146	0.006	-0.009	0.015	-0.096	0.089	-0.034	-0.043	-0.026
LRPPRC (UniProt P42704)	-0.01	0.048	-0.062	0.058	-0.005	-0.189	0.023	0.022	-0.008	0.045	-0.019	-0.004	-0.062	0.012	0.056	-0.003	-0.027	0.052	0.047	0.004
LSS (UniProt P48449)	0	0.11	0.252 (active)	0.01	0.008	0.028	0.02	0.031	0.13	-0.013	0.042	0.001	0.016	-0.025	0.047	-0.022	-0.065	0.003	0.083	0.092
LARP4B (UniProt Q92615)	0.01	0.016	-0.019	-0.051	-0.033	0.029	-0.009	-0.044	-0.047	0.096	-0.05	0.03	-0.053	-0.02	0.012	-0.026	0	0.026	-0.001	0.008
MRPL28 (UniProt Q13084)	-0.046	0.03	-0.08	0.482 (active)	0.043	-0.246	0.059	-0.012	-0.04	-0.228	0.03	-0.111	-0.013	-0.037	0.051	-0.031	0.149	0.057	0.015	-0.058
KIF2C (UniProt Q99661)	0.002	-0.003	-0.007	0.004	0.011	-0.051	-0.008	0.022	0.004	-0.002	0.013	0.009	-0.021	0.002	0.028	-0.068	0.003	0.035	-0.01	-0.005
